High-throughput results as filed in PubChem BioAssay.
The list is not random: actives were taken first. Their share in the collection is about 2.8%.
Peg3 prom inh: reduces Peg3 promoter-driven luciferase expression in HeLa; inhibition, % at 20 µM; 360,000 compounds, 1.7% hits; HeLa PEG-Prom luciferase reporter, luminescence, overnight; AID 588405;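 active means inhibition of at least 50% at 20 µM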
KKLEB tox: CF airway cell cytotoxicity counter-screen; KKLEB CF airway cells viability, ATPlite luminescence, overnight; hits give low values; cells stimulated with P. aeruginosa culture filtrate; activity change (cytotoxicity), % at 5 µM; 360,000 compounds, 0.36% hits; AID 602141;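 active means corrected activity change at or below -50% at 5 µM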
HIF-2a block: blocks HIF-2a reporter activity; 786-0 RCC cells HIF-2a reporter, luciferase luminescence, overnight; 360,000 compounds, 0.72% hits; inhibition, % at 18.8 µM;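 active means inhibition of the luminescence signal of 40% or more relative to plate controls, in a single-dose primary screen at 18.75 µM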
TRPM1 prom inh: inhibitors of MITF-driven TRPM1 promoter in melanoma cells | 330,000 compounds, 0.83% hits | SK-MEL-5 TRPM1 promoter luciferase, 24 h | inhibition, % at 12.5 µM;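 active means mean inhibition across replicates of 60% or more, whatever share of single replicates reaches that level; inconclusive means some that reach 60%, reason not given; inactive means mean inhibition across replicates below 60%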
Shn3 inh set2: inhibitors of Schnurri-3 3'UTR reporter in osteoblasts | AID 588674 | 360,000 compounds, 0.52% hits | Clone20 osteoblast Shn3 3'UTR firefly luciferase, 24 h | inhibition, % at 12.5 µM;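 active means mean inhibition of at least 75% with every replicate also reaching 75%; inconclusive means mean inhibition at least 75% but some replicate below; inactive means mean inhibition below 75%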;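 further: 0% = median of neutral control wells and 100% = pilot-screen positive control compound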
CF NFkB inh: inhibitors of cystic fibrosis induced NF-kB; 360,000 compounds, 0.86% hits; inhibition, % at 5 µM; KKLEB NF-kB-GFP reporter, PAF-induced, GFP fluorescence overnight; AID 588850;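 active means at least 50% inhibition at 5 µM, scaled per plate between neutral and stimulator controls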;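 further: PAF is a Pseudomonas aeruginosa culture filtrate used as stimulus; plate controls were PAF-stimulated DMSO wells for no effect and unstimulated DMSO wells for full effect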
Mdm2 MdmX conf: confirmation of inhibitors of human Mdm2/MdmX interaction, set 2; shares compounds with HIF-2a block; 740 compounds, 99% hits; SaOS-2 split-luciferase Mdm2/MdmX complementation, luminescence; inhibition, % at 8 µM; AID 504601;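 active means mean inhibition of the luminescence signal across two replicates at or above 26 percent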
Target sequence (O15151 whole entry, looked up): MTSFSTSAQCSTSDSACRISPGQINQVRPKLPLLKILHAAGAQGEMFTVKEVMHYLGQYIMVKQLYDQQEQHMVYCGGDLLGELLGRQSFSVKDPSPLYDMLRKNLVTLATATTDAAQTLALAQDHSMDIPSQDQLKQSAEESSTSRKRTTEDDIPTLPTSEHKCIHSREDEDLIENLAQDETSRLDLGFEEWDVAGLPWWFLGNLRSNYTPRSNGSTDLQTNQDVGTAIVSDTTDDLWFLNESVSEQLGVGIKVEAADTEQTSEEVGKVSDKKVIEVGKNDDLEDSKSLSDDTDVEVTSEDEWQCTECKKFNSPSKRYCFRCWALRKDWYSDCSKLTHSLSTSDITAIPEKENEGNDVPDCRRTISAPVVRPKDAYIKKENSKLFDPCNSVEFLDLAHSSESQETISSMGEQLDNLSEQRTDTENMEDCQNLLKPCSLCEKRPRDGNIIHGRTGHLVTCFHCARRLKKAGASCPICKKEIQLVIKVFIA
Target sequence (Q00987 whole entry, looked up): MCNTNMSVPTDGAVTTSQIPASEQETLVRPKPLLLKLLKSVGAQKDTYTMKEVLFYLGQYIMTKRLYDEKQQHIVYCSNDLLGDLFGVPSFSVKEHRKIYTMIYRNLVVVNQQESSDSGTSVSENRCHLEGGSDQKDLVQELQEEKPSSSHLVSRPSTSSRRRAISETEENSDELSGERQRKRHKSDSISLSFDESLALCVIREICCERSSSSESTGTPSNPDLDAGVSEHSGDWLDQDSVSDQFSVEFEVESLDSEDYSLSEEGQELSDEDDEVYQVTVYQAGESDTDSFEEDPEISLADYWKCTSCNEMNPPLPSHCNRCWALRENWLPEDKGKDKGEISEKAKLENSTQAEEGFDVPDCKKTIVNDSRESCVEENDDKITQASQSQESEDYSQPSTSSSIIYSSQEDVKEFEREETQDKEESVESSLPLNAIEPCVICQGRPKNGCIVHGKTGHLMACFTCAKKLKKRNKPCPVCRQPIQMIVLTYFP
HIF-2a conf: HIF-2a inhibition, single concentration confirmation | shares compounds with HIF-2a block | 786-0 RCC cells, HIF-2a luciferase reporter luminescence, overnight | inhibition, % at 18.8 µM | 1,800 compounds, 56% hits;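 active means mean inhibition across four replicates of at least 40 percent at the single tested concentration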
HIF-1a counter: counter-screen for HIF-2a inhibitors: HIF-1a inhibition in MiaPaCa-2 cells | AID 651589 | shares compounds with HIF-2a block | inhibition, % at 18.8 µM | MiaPaCa-2 HIF-1a luciferase reporter, desferoxamine, overnight | 1,800 compounds, 72% hits;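 active means mean inhibition of the reporter signal across four replicates at the single tested dose of 50% or more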
An asterisk follows results filed as active.

For N#CCc1ccc(NC(=O)/C=C/c2ccc([N+](=O)[O-])o2)cc1 the results were Peg3 prom inh 106*, KKLEB tox -13, HIF-2a block 65*, TRPM1 prom inh 100*, Shn3 inh set2 64, CF NFkB inh -28, HIF-2a conf 48* and HIF-1a counter 105*.
For O=C(NN=Cc1c(O)ccc2ccccc12)c1ccc2c(c1)OCO2 the results were Peg3 prom inh 15, KKLEB tox -14, HIF-2a block -65, TRPM1 prom inh inconclusive, Shn3 inh set2 89*, CF NFkB inh 4 and Mdm2 MdmX conf 88*.
Screening OCCCNc1c2ccccc2nc2ccccc12 returned Peg3 prom inh 104*, KKLEB tox 6, HIF-2a block 6, TRPM1 prom inh 83*, Shn3 inh set2 -16, CF NFkB inh -126 and Mdm2 MdmX conf 97*.
For CCC[C@H](CN[C@@H](CNC)[C@H](C)O)NCCc1ccc(OC)cc1 the results were Peg3 prom inh -3, KKLEB tox 1, HIF-2a block 8, TRPM1 prom inh -4, Shn3 inh set2 -17 and CF NFkB inh -7.
CC(=O)N(Cc1c(C)nn(-c2ccccc2)c1Cl)c1ccc(Cl)cc1 was read as Peg3 prom inh 22, KKLEB tox -10, HIF-2a block 29, TRPM1 prom inh -1, Shn3 inh set2 17 and CF NFkB inh 18.
Screening N#C/C(=C\C=C\c1ccccc1[N+](=O)[O-])C(=O)NC1CCCCC1 returned Peg3 prom inh 107*, KKLEB tox 0, HIF-2a block 84*, TRPM1 prom inh 72*, Shn3 inh set2 3, CF NFkB inh -40, Mdm2 MdmX conf 101*, HIF-2a conf 21 and HIF-1a counter 104*.
Cc1nc(SCc2cccc(C(=O)O)c2)nc2c1CCCC2 was read as Peg3 prom inh -48, KKLEB tox 0, HIF-2a block 86*, TRPM1 prom inh 28, Shn3 inh set2 29, CF NFkB inh -2, HIF-2a conf 84* and HIF-1a counter 25.
Screening CN(C)CCNC(=O)c1cc2c(s1)-c1ccc(Cl)cc1SC2 returned Peg3 prom inh 110*, KKLEB tox -45, HIF-2a block -50, TRPM1 prom inh 100*, Shn3 inh set2 17, CF NFkB inh 47 and Mdm2 MdmX conf 103*.
`CCOC(=O)/C=C(\C)Sc1cc(=O)oc2ccccc12` gave Peg3 prom inh 13, KKLEB tox -34, HIF-2a block 3, TRPM1 prom inh 19, Shn3 inh set2 33 and CF NFkB inh 37.
For NNC(=O)c1cccc(COc2ccc3c(c2)CCC3)c1 the results were Peg3 prom inh -42, KKLEB tox 2, HIF-2a block 68*, TRPM1 prom inh 45, Shn3 inh set2 21, CF NFkB inh 1, HIF-2a conf 53* and HIF-1a counter -115.
Screening CSc1ccccc1OCc1cc(C(=O)N2CCN3CCCC3C2)no1 (stereo not drawn) returned Peg3 prom inh -43, KKLEB tox 19, HIF-2a block -69, TRPM1 prom inh -25, Shn3 inh set2 -38 and CF NFkB inh -18.
`Cc1ccc(C(=O)CSc2nnc3ccccn23)c(C)c1` gave Peg3 prom inh -108, KKLEB tox 15, HIF-2a block -88, TRPM1 prom inh -11, Shn3 inh set2 -25 and CF NFkB inh 5.
For CCCCC(=O)N/N=C(/C)C1=C(C)C(C)(C)OC1=O the results were Peg3 prom inh -5, KKLEB tox 2, HIF-2a block 19, TRPM1 prom inh 14, Shn3 inh set2 -12 and CF NFkB inh -6.
Cn1nnnc1Sc1ncnc2scc(-c3ccc(Cl)cc3)c12 was read as Peg3 prom inh 95*, KKLEB tox -43, HIF-2a block 86*, TRPM1 prom inh 90*, Shn3 inh set2 82, CF NFkB inh 30, Mdm2 MdmX conf 103*, HIF-2a conf 99* and HIF-1a counter 102*.
For CC(=O)n1cc(N(C(=O)CCl)c2ccccc2)c2ccccc21 the results were Peg3 prom inh 45, KKLEB tox -95*, HIF-2a block 84*, TRPM1 prom inh 66*, CF NFkB inh 90*, Mdm2 MdmX conf 103*, HIF-2a conf 95* and HIF-1a counter 106*.
`COc1cc2c(cc1OC)C(c1ccccc1)N(Cc1ccc(S(=O)(=O)NC(=O)c3ccco3)cc1)CC2` (stereo not drawn) gave HIF-2a block -10.
Screening COC(=O)C1=C(C)NC(=O)NC1c1cc(Cl)ccc1OC (stereo not drawn) returned Peg3 prom inh 11, KKLEB tox 4, HIF-2a block 8, TRPM1 prom inh 1, Shn3 inh set2 8 and CF NFkB inh 7.
Screening O=[N+]([O-])c1ccc(Oc2cccc(F)c2)c2ccncc12 returned Peg3 prom inh 18, KKLEB tox -17, HIF-2a block 47*, TRPM1 prom inh 17, Shn3 inh set2 0, CF NFkB inh 41, HIF-2a conf 30 and HIF-1a counter 79*.
`CCOc1ccc(-c2cc(CCCC(=O)Nc3cc(OC)ccc3OC)no2)cc1` gave Peg3 prom inh -38, KKLEB tox 21, HIF-2a block 57*, TRPM1 prom inh 49, Shn3 inh set2 25, CF NFkB inh -11, HIF-2a conf 79* and HIF-1a counter 52*.
For CSCCC(NC(=O)c1ccco1)C(=O)Nc1ccc(C)c(S(=O)(=O)N2CCOCC2)c1 (stereo not drawn) the results were Peg3 prom inh 16, KKLEB tox -7, HIF-2a block 17, TRPM1 prom inh -7, Shn3 inh set2 6 and CF NFkB inh -6.
For O=C(N/N=C/c1cc([N+](=O)[O-])ccc1Cl)c1cc(-c2ccccc2)nc2ccccc12 the results were Peg3 prom inh 8, KKLEB tox 11, HIF-2a block 12, TRPM1 prom inh 16, Shn3 inh set2 -7 and CF NFkB inh 5.
